We go through 40 molecules from PubChem BioAssay (NCI).

The panel holds about 83,000 compounds, 20% with a hit somewhere; the sample as a whole holds those more often.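 The test compound was applied at a single concentration to cells in 96-well plates for 48 hours, and percent growth was recorded.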 Values without a mark were called inactive. Calls of active or inactive are those of the source.

The test system of this assay is SN12C renal. Briefly: NCI-60 one-dose screen, 48 h (100 = growth as untreated, 0 = no growth, -100 = all killed). To be noted: 10 µM unless noted. The method, then: Growth inhibition of the SN12C human tumor cell line is measured as a screen for anti-cancer activity. Cells are grown in 96 well plates and exposed to the test compound for 48 hours. Compounds are tested at a single concentration, which is 10^-5 M for most compounds. The reported endpoint is percent growth (GI% or GIPRCNT), where numbers from 0 - 100% represent growth inhibition, and numbers from -100% - 0 represent cell death. For example, a value of 40 represents 60% growth inhibition. A value of 0 means no net growth occurred over the course of the experiment. A value of -40 indicates 40% of cells at the beginning of the experiment died by the end of the experiment. A value of -100 means all cells are dead at the end of the experiment.
NCI-60 Human Tumor Cell Lines Screen was performed using the standard one-dose NCI protocol, which is described in more detail at https://dtp.cancer.gov/discovery_development/nci-60/default.htm.
Compounds with GIPRCNT values below 10 were considered active. Activity score was based on GIPRCNT using the following formula: […]
Score is 0 for GIPRCNT values of 100 or above, 50 for GIPRCNT values of 0, and 100 for GIPRCNT values of -100.
`Brc1ccc(Nc2nc(Nc3cnc4ccccc4c3)c3[nH]cnc3n2)cc1`: the growth is 88.3%.

Turning to `CC1SC(c2ccccc2O)N(NC(=O)CCC(=O)c2nc3ncccc3[nH]2)C1=O` (stereo not given), the growth was 101%.

With `O=c1cc(C(F)(F)F)c2cc(-c3cc4ccccc4c(=O)o3)c(O)cc2o1`, the growth was 64.4%.

In the case of `Cc1ccc2c(/C=C/C(=O)c3cc(CN4CCOCC4)c(O)c4nc(C)ccc34)cc(CN3CCOCC3)c(O)c2n1`, the growth is 7.92% (active).

For the molecule `Cc1sc2nc(NCCN)[nH]c(=O)c2c1C`, the growth is 90%.

For `CCCCNC(=O)c1ccc2c(c1)nc(-c1ccccc1)n2C1CCCCC1`, the growth was 102%.

Regarding `CC1=Nc2cnc(Nc3ccc(N4CCCCC4)cc3)nc2Nc2ccccc21`, the growth was 69.7%.

Regarding `O=C(CCCCCCCC(=O)N1CCCCC1)N1CCCCC1`, the growth was 99.4%.

Take `O=C1OCC2=C1C(c1ccccc1)c1cc3c(cc1N2CCO)OCCO3` (stereo not given): the growth is 35.1%.

For the molecule `Cc1cccc(N=Nc2cccc(C)c2)c1`, the growth is 96.7%.

On to `NC(=O)c1ccccc1OCC(=O)Nc1ccc(Cl)c(Cl)c1`, for which the growth is 101%.

For `CCOc1ccc(/C=C/C(=O)c2cccc(OCCCOc3cccc(C(=O)/C=C/c4ccc(OCC)cc4)c3)c2)cc1`, the growth is 79.5%.

For the molecule `Cc1nc2sc(C(=O)Nc3cccc(Cl)c3C)c(N)c2cc1C(=O)/C=C/c1ccccc1`, the growth is -55.6% (active).

In the case of `COc1ccc(Oc2ccc(/C=C/C(=O)c3cc4ccccc4oc3=O)cc2)cc1`, the growth is 86.1%.

For the molecule `CCOC(=O)c1c(NC(=O)c2ccccc2)sc2c3c(ccc12)OCN(C)C3`, the growth is 20.4%.

Regarding `CSc1ccc(N2C(=N)C(=S)N(c3ccc(C)cc3)C2=O)cc1`, the growth is 94%.

Consider `COC(=O)c1c2c(c[n+]([O-])c1C)C(=O)C=C(NCc1ccccc1)C2=O`, for which the growth was -91.5% (active).

As to `CC(C)(C)CC(C)(C)Nc1c(-c2c(O)c3ccccc3oc2=O)nc2sc3ccccc3n12`, the growth was 51%.

In the case of `Cc1ccc(C2CC(c3cccc(Nc4ccncc4)c3)=Nc3c(N)nc(N)nc3N2)cc1` (stereo not given), the growth is 61.2%.

For `CCN(CC)CCOc1ccc(C(=O)/C=C\c2ccc(Cl)cc2Cl)cc1`, the growth was 43.4%.

With `COC(=O)/C(CCC=C(C)C)=C1\[C@@H](OC(C)=O)C[C@@]2(C)[C@H]1C/C(=N/O)[C@H]1[C@@]3(C)CC/C(=N\O)[C@@H](C)[C@@H]3CC[C@@]12C`, the growth is 95.1%.

On to `CC(C)Cc1nc(Nc2ccccc2)[nH]c(=O)c1C#N`, for which the growth is 52.8%.

Consider `CC[C@@H](C(=O)[C@@H](C)[C@@H](O)[C@H](C)[C@@H]1O[C@@H]([C@@H](CC)C(=O)ONC(=O)c2ccccc2O)CC[C@@H]1C)C1O[C@]2(C=CC(=O)[C@]3(CC[C@@](C)([C@H]4CC[C@](O)(CC)[C@H](C)O4)O3)O2)[C@H](C)C[C@@H]1C` (stereo not given in full), for which the growth was 24.1%.

In the case of `CCOc1ccc(NC(=O)Nc2ccc(OCC)cc2)cc1`, the growth was 104%.

Consider `Nc1nc(C(=O)N/N=C/c2ccc(F)cc2)nn1-c1ccc(S(N)(=O)=O)cc1`, for which the growth was 93.8%.

For `O=[N+]([O-])c1ccccc1Sc1ccccc1[N+](=O)[O-]`, the growth was 99.3%.

For the molecule `Cc1nc2sc(C(=O)Nc3ccccn3)c(N)c2cc1C(C)O` (stereo not given), the growth is 93.7%.

Consider `COc1ccc2cc(-c3nc4ccc(C)cn4c3NCc3ccco3)c(=O)[nH]c2c1`, for which the growth was 76.1%.

As for `CCn1cc(Cc2cc(C(=O)Nc3cc4cc(OC)c(OC)cc4c(C)n3)ccc2Cl)cn1`, the growth is 50.2%.

Take `O=C(NCCN1CCOCC1)OCc1ccc2c(Cl)cc(Cl)c(O)c2n1`: the growth was 64.4%.

Consider `CNC(=O)NCC1OC(n2cnc3c(NC(=O)Nc4ccccc4)ncnc32)C2OC(=O)CC12` (stereo not given), for which the growth was 113%.

Regarding `c1cc(OCCN2CCCC2)ccc1CNc1ccc2nc(CCC3CCCCC3)[nH]c2c1`, the growth is 71.3%.

With `C=CCn1cc(-c2nc3ccccc3s2)c2cc(-c3ccc4c5c(cccc35)C(=O)N(CCO)C4=O)ccc21`, the growth is 89.2%.

For `COc1ccc(C/C(C)=C(\c2ccc(Cl)cc2)c2ccc(OCCN3CCCC3)cc2)cc1`, the growth is 82.7%.

For the molecule `C=C[C@@]1(C)CC(=O)[C@@H](C(C)(C)c2cn(C)c3ccc(Br)cc23)C[C@@H]1O[Si](C)(C)C(C)(C)C`, the growth was 97.6%.

On to `CC(C)(C)OC(=O)CN1CCc2c(sc3ncnc(N4CCN(c5ccc(F)cc5)CC4)c23)C1`, for which the growth is 91.6%.

`CN(C)CCCNC(=O)c1cncnc1Nc1ccc2c(ccn2Cc2cccc(F)c2)c1`: the growth was 84.9%.

`COc1cc(/C=C/c2cn[nH]c2-c2ccc(C)cc2)cc(OC)c1OC`: the growth was 51.2%.

For the molecule `O=[N+]([O-])c1c(O)c(Cl)cc(Cl)c1Cl`, the growth is 101%.

As to `Cc1cc(C)c2c(c1)N(C)c1ncnc(-n3c(C)nc4cc(C)ccc43)c1CC2C` (stereo not given), the growth was 62.3%.
